This excerpt belongs to a sample that is enriched for hits.
Pf Dd2 inh = qHTS Primary assay for Inhibitors of Plasmodium falciparum Dd2 growth in vitro; Potency, µM (highest dose often 28.9 µM), for inactives: at the highest dose activity, negative = inhibition, usual class: inhibitors; 120,000 compounds, 4.3% hits; P. falciparum Dd2 growth, SYBR Green, 72 h; active = well fitted inhibition curve with a large enough effect;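 also: plate controls were DMSO vehicle for no effect and reference drug for full effect; nearly all actives have a fitted effect of over 65% in size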
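Infected erythrocytes (Dd2, 0.3% parasitemia, 2.5% hematocrit final) are added to compound in RPMI-1640/Albumax II medium, grown 72 h at 37C in low oxygen, then lysed with saponin/Triton-X containing SYBR Green and read by fluorescence.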
Numbers without * were called inactive; [ ] = another dose, or the depositor's remark. Potency is read from the fitted curve at half-maximal effect.

Screening CCN1CCCC2(Cc3ccccc3CN(C(=O)CCCC(=O)O)C2)C1 (configuration not stated) returned Pf Dd2 inh -9.4%.
`Cc1ccc(CCNC(=O)C2CC(=O)N(CCc3ccccc3)C2)cc1` (configuration not stated) gave Pf Dd2 inh 5.1%.
For COCc1nc(C2CCOCC2)nn1CC1COCCO1 (configuration not stated) the results were Pf Dd2 inh -8.7%.
For Cc1ccc(C)c(CN2C(=O)c3ccccc3S(=O)(=O)c3ccc(C(=O)N4CCN(c5ccccc5)CC4)cc32)c1 the results were Pf Dd2 inh 5.62µM*.
Cc1cc(=O)n(CC(=O)Nc2cccc(Br)c2)c(N2CCOCC2)n1 was read as Pf Dd2 inh inactive.
For COc1cccc(CNC(=O)c2cc(-c3ccc(Cl)s3)nc3ccccc23)c1 the results were Pf Dd2 inh -1.9%.
`CC(=O)N1CCCC(c2nnc3n2CCNC3)C1` (configuration not stated) gave Pf Dd2 inh 22.8%.
For CC(C)NC(=O)N1CC[C@H](c2nc3ccc(F)cc3[nH]2)C1 the results were Pf Dd2 inh inactive.
For COc1ccccc1C(=O)Nc1ccc([C@@H](O)[C@H]2COCC(=O)N2CC(C)C)cc1 the results were Pf Dd2 inh inactive.
`CCc1ccc(N2CC(c3ncon3)CC2=O)cc1` (configuration not stated) gave Pf Dd2 inh -14.1%.
`CC(C)CC(=O)N1CC2CC(C1)[C@H]1CCCC(=O)N1C2` (some centres not stated) gave Pf Dd2 inh 0.6%.
CN(C)Cc1cc(CC2(NCc3ccncc3)COC2)no1 was read as Pf Dd2 inh 16.4%[44.1 µM].
Screening Cc1ccc(C(=O)c2cn(Cc3ccccc3)c3cc4c(cc3c2=O)OCCO4)cc1 returned Pf Dd2 inh inactive.
CC(=O)Nc1ccc(C(=O)N2CCCC(c3nc(C)ncc3-c3cccc(C)c3)C2)cc1 (configuration not stated) was read as Pf Dd2 inh inactive.
O=C(CN1C(=O)NC(c2ccccc2Cl)C2=C1COC2=O)Nc1ccc(F)c(F)c1 (configuration not stated) was read as Pf Dd2 inh inactive.
COc1ccc(S(=O)(=O)NCC2CCCN(Cc3ccc(-c4ccco4)cc3)C2)cc1 (configuration not stated) was read as Pf Dd2 inh -13.7%.
Screening Cc1cccc(C)c1NC(=O)Cn1c(=O)n(Cc2ccccc2)c(=O)c2c(C)c(C(=O)N(C)C)sc21 returned Pf Dd2 inh 8.91µM*.
COc1cccc(CN2CCOC[C@H](Oc3ccc(S(C)(=O)=O)cc3)C2)c1 was read as Pf Dd2 inh inactive.
O=C(CC1=CCCCC1)N1C[C@@H](COCC2CC2)[C@H](c2ccncc2)C1 was read as Pf Dd2 inh -19.1%.
C=CCn1cc2c3c(cccc31)[C@H](CC(C)C)N[C@H](C(=O)NCc1ccccc1)C2 was read as Pf Dd2 inh 7.08µM*.
Cc1oc2c(c1C(=O)N1CCCCCC1)CN(Cc1cccc(F)c1)CC2 was read as Pf Dd2 inh 3.98µM*.
CC(C)n1ccnc1CN1CCc2onc(-c3ccc(Cl)cc3)c2C1 was read as Pf Dd2 inh 12.6µM*.
Screening Cc1nc2ccc(C(=O)Nc3ccccc3C(=O)N3CCCCCC3)cc2[nH]1 returned Pf Dd2 inh 7.2%.
For CN1CCN(c2cc(=O)c3ccnc(-c4ccc(Cl)cc4)c3o2)CC1 the results were Pf Dd2 inh inactive.
Screening O=C1NC(=NC2CCCCC2)C2(CCCN(CC3CCCCC3)C2)N1c1cc(F)cc(F)c1 (configuration not stated) returned Pf Dd2 inh 7.94µM*.
For CCOc1ccc(C2c3c(-c4cc(C)ccc4O)n[nH]c3C(=O)N2Cc2cccnc2)cc1OCC (configuration not stated) the results were Pf Dd2 inh 11.2µM*.
Screening COC(=O)[C@@H]1Cc2c([nH]c3ccccc23)[C@H]2C[C@@H](NCCNC(C)=O)C[C@@H](c3ccc(C)cc3)N21 returned Pf Dd2 inh inactive.
Cc1ccn(CC(=O)N2C[C@@H](CO)[C@H](c3ccccn3)C2)n1 was read as Pf Dd2 inh -29.4%.
For O=C(NCc1ccncc1)c1cc(CN2CCC(Cc3ccccc3)CC2)on1 the results were Pf Dd2 inh -27.9%.
Screening Cc1cc2nc(CO[C@H]3CN(Cc4ccccc4F)C[C@H]3F)[nH]c2cc1C returned Pf Dd2 inh inactive.
Cc1cccc(NC(=O)CSC2=Nc3ccccc3C3=NC(CC(=O)NCc4cccs4)C(=O)N23)c1 (configuration not stated) was read as Pf Dd2 inh 3.16µM*.
Screening Cc1ccc(-n2ncc(C(=O)N3CCN(C(=O)c4ccco4)CC3)c2C2CCN(C(=O)OC(C)(C)C)CC2)cc1 returned Pf Dd2 inh -18.9%.
For Cc1cccc(S(=O)(=O)c2cn(C)c3cc(N4CCCCCC4)c(F)cc3c2=O)c1 the results were Pf Dd2 inh inactive.
For CN(C(=O)Nc1ccc(Cl)cc1)C1CCCc2ccccc21 (configuration not stated) the results were Pf Dd2 inh -11.6%[44.1 µM].
`Cc1ccc(C)c(CN2C(=O)c3ccccc3S(=O)(=O)c3ccc(C(=O)NCc4ccccc4)cc32)c1` gave Pf Dd2 inh 7.08µM*.
Screening COc1ccc(CCC(=O)N2CCC[C@H]2c2nc(-c3ccc(OC)c(OC)c3)no2)cc1 returned Pf Dd2 inh inactive.
Screening Cc1cccc(O[C@H]2COCCN(S(=O)(=O)c3c(C)noc3C)C2)n1 returned Pf Dd2 inh inactive.
For O=C(CN1C(=O)COc2ccc(C(=O)COc3cccc(F)c3)cc21)NCc1ccco1 the results were Pf Dd2 inh -16.7%.
Clc1ccc(-c2noc3ncnc(NC4CCCCC4)c23)cc1 was read as Pf Dd2 inh -18.5%.
CCCN1CCCCC12Cc1ccccc1CN(C(=O)CCCC(=O)O)C2 (configuration not stated) was read as Pf Dd2 inh 4.9%.
COCC(=O)NC1CCC12CCN(Cc1ccc(C)c(C)c1)CC2 (configuration not stated) was read as Pf Dd2 inh inactive.
`O=C(NC1CCCC1)C1CC(=O)N(c2n[nH]c3ccccc23)C1` (configuration not stated) gave Pf Dd2 inh -3.7%.
`O=C(Cc1cccc(F)c1)NCc1nnc2cc(-c3nc(C4CC4)no3)ccn12` gave Pf Dd2 inh inactive.
`Cc1ncsc1CN1CCCC(c2nc(-c3cccnc3)no2)CCNC(=O)CC1` (configuration not stated) gave Pf Dd2 inh inactive.
O=C(Cc1ccccc1)N1CCC(Oc2cnc3c(ccn3-c3cncnc3)c2)CC1 was read as Pf Dd2 inh 12.6µM*.
CCCn1nc(C)cc1CN(C)C(=O)c1ccc2c(c1)C(O)CCCCCN2C (configuration not stated) was read as Pf Dd2 inh inactive.
`COCCN1C(=O)c2ccccc2C(C(=O)NC(C)C)C12CCCCC2` (configuration not stated) gave Pf Dd2 inh -7.1%.
COc1cc(C2c3c(oc4ccccc4c3=O)C(=O)N2Cc2ccccc2Cl)ccc1O (configuration not stated) was read as Pf Dd2 inh -26.2%.
For Cc1ccc(Cn2nnc(C(=O)Nc3ccc(F)c(F)c3)c2N)cc1 the results were Pf Dd2 inh 0.891µM*.
Screening Cc1ccn2c(C(=O)NCc3cccnc3N3CCN(C)CC3)c(C)nc2c1 returned Pf Dd2 inh -9.9%.
CC1=C[C@@H](CNC2CCOCC2)[C@H](C(C)C)C[C@H]1Cc1nc2ccccc2n1C was read as Pf Dd2 inh 5.01µM*.
`O=C(c1cc(F)c(F)c(F)c1)N1CCC2(CCCNC2)C1` (configuration not stated) gave Pf Dd2 inh 3.4%.
`COCc1ccc2c(c1)c(OC(C)(C)C(=O)NC1CCC(O)CC1)nn2CCC(C)C` (configuration not stated) gave Pf Dd2 inh inactive.
Screening CCc1noc(-c2cn(C3CCN(C(=O)c4ccc(C)cc4)CC3)nn2)n1 returned Pf Dd2 inh inactive.
`Cc1c(CNC(=O)c2ccccc2C2CCNC2)oc2ccccc12` (configuration not stated) gave Pf Dd2 inh -5.4%.
Cc1cccc2[nH]c(C3CCN(C(=O)C4NCCc5[nH]cnc54)CC3)nc12 (configuration not stated) was read as Pf Dd2 inh -13.7%.

Screening data deposited in PubChem BioAssay by National Center for Advancing Translational Sciences (NCATS).
